Assay results as given in PubChem BioAssay (NCATS).
Inconclusive results are not listed. A call without a number means that no potency is given here. Active and inactive are the calls of the source. Unless noted, calls come from the whole dose curve; as a rule, active = well fitted curve in the direction sought with a large enough effect; inconclusive = small, poorly fitted or top-dose-only effect, or another doubt; inactive = no such curve, though single readings can be large; an effect the other way counts as inactive or inconclusive.

Experiments:
[1] = P-glycoprotein substrates identified in KB-3-1 adenocarcinoma cell line, qHTS therapeutic library screen (AID 1346986); note: nearly all actives have a fitted effect of over 60% in size;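 note: potency is the fitted concentration of half-maximal effect; potency is for cytotoxicity meaning loss of cell viability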
Summary of the method: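 Cells seeded 500/well in DMEM/10% FCS; compounds pinned in dose-response; 72 h incubation; CellTiter-Glo added, 5 min, luminescence. KB-8-5-11 run ±tariquidar to test reversal of P-gp resistance.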

[2] = P-glycoprotein substrates identified in KB-8-5-11 adenocarcinoma cell line, qHTS therapeutic library screen (AID 1346987); note: nearly all actives have a fitted effect of over 65% in size; note: potency is the fitted concentration of half-maximal effect
Summary of the method: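 Steps: plate 500 KB-8-5-11 cells/well in DMEM + 10% FCS (colchicine removed); pin compounds in dose-response; incubate 72 h, 37 degree C, 5% CO2; add CellTiter-Glo, 5 min; read luminescence.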

[3] = Primary qHTS for inhibitors of nuclear receptor binding SET domain protein 2 (NSD2) in an isogenic RCH-ACV NSD2 p.E1099K mutant (9B) (AID 1645876); note: nearly all actives have a fitted effect of over 70% in size; note: potency is the fitted concentration of half-maximal effect
[4] = Primary qHTS for inhibitors of nuclear receptor binding SET domain protein 2 (NSD2) in an RCH-ACV wild type WT cells (2C) (AID 1645877); note: nearly all actives have a fitted effect of over 70% in size; note: potency is the fitted concentration of half-maximal effect
[5] = target: Calcium and integrin-binding protein 1 (Homo sapiens) (UniProt Q99828); assay: Primary qHTS for Identification of Calcium Integrin Binding Protein 1 (CIB1) Competitor (AID 1508620);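 note: GST tagged CIB1 binding a fluorescein labelled alphaIIb integrin peptide tracer; top concentration of the series differs between compounds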
Summary of the method: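 CIB1-GST (1 uM final) and compound incubated 15 min at room temperature before adding FITC-alphaIIb peptide tracer (100 nM final). Competition for binding read by fluorescence polarization (ex 480, em 540) after another 15 min at room temperature.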

[6] = target: Glutathione peroxidase 1 (Homo sapiens) (UniProt P07203); assay: Primary qHTS Assay for Inhibitors of Recombinant Selenoprotein Glutathione Peroxidase 1 (GPX1) (AID 1845191); note: nearly all actives have a fitted effect of over 65% in size; note: potency is the fitted concentration of half-maximal effect
Summary of the method: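 10 nM GPX1 + cpd, 30 min RT; start w/ 1 mM GSH, 0.5 mM cumene hydroperoxide, 0.5 mM NADPH, 100 nM GR, 0.01% BSA; buffer 50 mM Tris-HCl pH 7.5, 2 mM EDTA, 150 mM NaCl; Fl 340/450, 0 & 15 min.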

[7] = target: Cytochrome P450 3A4 (Homo sapiens) (UniProt P08684); assay: qHTS Assay for Inhibitors and Substrates of Cytochrome P450 3A4 (AID 884); note: potency is the fitted concentration of half-maximal effect; nearly all actives have a fitted effect of over 50% in size
Summary of the method: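 20 nM human CYP3A4 with 25 uM Luciferin-PPXE (at KM) in 200 mM KPO4, preincubated 10 min with compound; NADPH regeneration started a 60 min RT reaction. Luciferin detected by luminescence, normalized to 57 uM ketoconazole as full inhibition.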

[8] = target: Cytochrome P450 3A4 (Homo sapiens) (UniProt P08684); assay: qHTS Assay for Activators of Cytochrome P450 3A4 (AID 885); note: nearly all actives have a fitted effect of over 65% in size
Summary of the method: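 Quantitative HTS format: compounds preincubated with 20nM human CYP3A4 and Luciferin-PPXE substrate at KM, reaction started by NADPH regeneration, stopped after 60 min, luciferase luminescence read 20 min later.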

[9] = Confirmation and Secondary Assay for Modulators of Hemoglobin Beta Chain Splicing at IVS2 654 locus (AID 910);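 note: HeLa cells stably carrying EGFP split by mutant beta-globin IVS2-654 intron; per-well total GFP intensity by laser scanning cytometry after 2-day treatment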
Summary of the method: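 Readout: per-well total peak green fluorescence (488 nm ex, 500–520 nm em) from objects 5–250 µm, reflecting correct splicing of an EGFP-654 reporter. Compounds were applied for 2 days at 37 °C to overnight-plated HeLa EGFP-654 cells; controls were DMSO and 500 nM IVS2-654 PNA.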

[10] = Confirmation and Secondary Assay for Modulators of Hemoglobin Beta Chain Splicing at IVS2 705 locus (AID 930);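 note: HeLa cells stably expressing the EGFP-705 splicing reporter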
Summary of the method: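 Restored EGFP fluorescence after 2-day compound exposure reports splicing correction in IVS2-705 EGFP reporter HeLa cells; positive control was 500 nM splice-blocking PNA oligo. Signal measured as well total peak GFP intensity (488 nm excitation).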

[11] = qHTS Assay for Lipid Storage Modulators (AID 1519; calls by dose curve); details: Drosophila S3 cells, BODIPY lipid droplet/cell ratio, laser cytometry, cells loaded with oleic acid
Summary of the method: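 Cells seeded at 5,000 per well were treated with compounds over a concentration series and loaded with oleic acid (400 uM, as added). Lipid droplet fluorescence (488 nm excitation, 500-530 nm channel) was read by laser-scanning cytometry and normalized to 20 uM Triacsin C.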

[12] = target: Ubiquitin carboxyl-terminal hydrolase 1 (Homo sapiens) (UniProt O94782); assay: Inhibitors of USP1/UAF1: Pilot qHTS (AID 504865);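 note: rhodamine fluorescence freed from ubiquitin-rhodamine substrate followed over time; top concentration of the series differs between compounds; nearly all actives have a fitted effect of over 35% in size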
Summary of the method: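 Enzyme-free wells gave the negative control, while test wells held 1nM USP1/UAF1 preincubated with compound for 15 min at room temperature. Ub-Rho at 150nM final started the reaction, and fluorescence at 480/540 nm was recorded kinetically.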

[13] = qHTS to identify inhibitors of the type 1 interferon - major histocompatibility complex class I in skeletal muscle: primary screen against the NCATS Mechanism Interrogation Plate v5.0 (MIPE) Libary (AID 1347411); note: nearly all actives have a fitted effect of over 65% in size
Summary of the method: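 Luminescence from HiBiT-tagged endogenous HLA-B*08:01 served as the MHC class I read-out. CRISPR-engineered C25cl48 human myoblasts received 4.0 ng/ml IFN-beta plus compound for 24 hrs, with an 11-point, 1:3 series topping at 46 uM final.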

[14] = target: Phospholipid hydroperoxide glutathione peroxidase GPX4 (Homo sapiens) (UniProt P36969); assay: Primary qHTS Assay for Inhibitors of Recombinant Selenoprotein Glutathione Peroxidase 4 (GPX4) (AID 1845192); details: outcome: dose series up to 50 µM unless noted; note: nearly all actives have a fitted effect of over 65% in size
Summary of the method: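 NADPH consumption, followed by fluorescence at 340/450 nm between 0 and 15 min, reports GPX4 activity via coupled glutathione reductase (100 nM). Enzyme 200 nM was pre-exposed to compound 30 min; 0.5 mM cumene hydroperoxide and 1 mM GSH served as substrates.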

[15] = qHTS drug screen for cell cycle checkpoint inhibitors in PARPi-resistant BRCA-mutant ovarian cancer cell lines. (AID 1963452; calls by dose curve); details: PEO1/OlaR viability, CellTiter-Glo luminescence, 96 h, stronger effect = lower value
Summary of the method: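 PEO1, PEO4 and PEO1/OlaR ovarian cancer cells, 600 per well, exposed 96 h at 37C to a dilution series. Viability read by CellTiter-Glo luminescence, normalized to DMSO and empty wells; activity summarized as Z-AUC.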

[16] = target: Catechol O-methyltransferase (Homo sapiens) (UniProt P21964); assay: Confirmatory Screen for Target Class Profiling of Small Molecule Inhibitors of Methyltransferases (AID 1745852; calls by dose curve); details: MTase-Glo luminescence, SAH detection, recombinant enzyme; measured here: COMT max response; stronger effect = lower value
[17] = target: Guanidinoacetate N-methyltransferase (Homo sapiens) (UniProt Q14353); assay: as above; details: activity change, negative = inhibition: at 57.3 µM (top of the series) unless noted
[18] = target: Nicotinamide N-methyltransferase (Homo sapiens) (UniProt P40261); assay: as above; details: MTase-Glo luminescence, SAH detection, recombinant enzyme; measured here: NNMT max response; stronger effect = lower value
[19] = target: Phenylethanolamine N-methyltransferase (Homo sapiens) (UniProt P11086); assay: as above; details: MTase-Glo luminescence, SAH detection, recombinant enzyme; measured here: PNMT max response; stronger effect = lower value
[20] = measured here: PEO1 parental Z-AUC

Glutathione peroxidase 1 (Homo sapiens), sequence (P07203 whole entry, looked up): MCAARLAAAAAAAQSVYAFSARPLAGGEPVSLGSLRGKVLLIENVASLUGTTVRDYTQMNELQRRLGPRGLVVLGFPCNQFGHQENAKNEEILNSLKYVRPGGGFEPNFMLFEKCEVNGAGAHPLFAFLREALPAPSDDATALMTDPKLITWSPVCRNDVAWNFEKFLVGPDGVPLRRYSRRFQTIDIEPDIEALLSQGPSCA
Phospholipid hydroperoxide glutathione peroxidase GPX4 (Homo sapiens), sequence (P36969 whole entry, looked up): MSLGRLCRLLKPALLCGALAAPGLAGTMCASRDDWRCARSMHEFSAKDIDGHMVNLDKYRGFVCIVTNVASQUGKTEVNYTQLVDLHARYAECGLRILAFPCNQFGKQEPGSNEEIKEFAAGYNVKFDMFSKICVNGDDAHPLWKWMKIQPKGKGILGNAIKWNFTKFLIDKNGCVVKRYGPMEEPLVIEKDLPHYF
Cytochrome P450 3A4 (Homo sapiens), sequence (P08684 whole entry, looked up): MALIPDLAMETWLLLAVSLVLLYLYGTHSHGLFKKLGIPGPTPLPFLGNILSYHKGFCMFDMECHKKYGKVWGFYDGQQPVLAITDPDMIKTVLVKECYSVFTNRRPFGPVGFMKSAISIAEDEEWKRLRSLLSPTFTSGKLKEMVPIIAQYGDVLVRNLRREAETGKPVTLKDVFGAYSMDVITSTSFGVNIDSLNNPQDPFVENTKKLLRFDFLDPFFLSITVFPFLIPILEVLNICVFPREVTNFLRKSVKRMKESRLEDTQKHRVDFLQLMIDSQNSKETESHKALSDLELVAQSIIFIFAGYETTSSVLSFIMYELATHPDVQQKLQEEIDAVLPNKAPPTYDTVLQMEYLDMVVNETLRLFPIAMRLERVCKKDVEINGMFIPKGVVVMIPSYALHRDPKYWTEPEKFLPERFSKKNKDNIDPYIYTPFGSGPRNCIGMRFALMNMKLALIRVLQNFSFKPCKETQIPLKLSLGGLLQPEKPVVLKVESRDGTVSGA
Calcium and integrin-binding protein 1 (Homo sapiens), sequence (Q99828 whole entry, looked up): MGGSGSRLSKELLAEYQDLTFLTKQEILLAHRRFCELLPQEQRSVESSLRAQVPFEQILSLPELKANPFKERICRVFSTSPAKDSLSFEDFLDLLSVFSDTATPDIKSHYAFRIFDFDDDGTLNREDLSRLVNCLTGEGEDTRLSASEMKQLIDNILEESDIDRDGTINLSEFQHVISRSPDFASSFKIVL
Catechol O-methyltransferase (Homo sapiens), sequence (P21964 whole entry, looked up): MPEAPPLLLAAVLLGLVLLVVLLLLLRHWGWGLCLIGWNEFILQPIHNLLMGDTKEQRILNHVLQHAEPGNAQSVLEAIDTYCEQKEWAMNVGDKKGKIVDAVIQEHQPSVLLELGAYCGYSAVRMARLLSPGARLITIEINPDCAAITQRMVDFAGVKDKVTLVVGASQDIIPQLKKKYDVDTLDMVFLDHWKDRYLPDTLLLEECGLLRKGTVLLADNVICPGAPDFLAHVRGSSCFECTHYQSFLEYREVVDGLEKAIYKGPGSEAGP
Nicotinamide N-methyltransferase (Homo sapiens), sequence (P40261 whole entry, looked up): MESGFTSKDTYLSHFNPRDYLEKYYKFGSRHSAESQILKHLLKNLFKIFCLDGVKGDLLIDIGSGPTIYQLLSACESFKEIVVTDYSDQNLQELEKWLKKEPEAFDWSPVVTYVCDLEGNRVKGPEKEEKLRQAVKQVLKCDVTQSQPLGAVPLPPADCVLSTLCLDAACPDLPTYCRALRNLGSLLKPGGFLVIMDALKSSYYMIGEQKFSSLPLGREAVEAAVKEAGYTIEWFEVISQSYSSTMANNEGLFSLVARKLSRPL
Phenylethanolamine N-methyltransferase (Homo sapiens), sequence (P11086 whole entry, looked up): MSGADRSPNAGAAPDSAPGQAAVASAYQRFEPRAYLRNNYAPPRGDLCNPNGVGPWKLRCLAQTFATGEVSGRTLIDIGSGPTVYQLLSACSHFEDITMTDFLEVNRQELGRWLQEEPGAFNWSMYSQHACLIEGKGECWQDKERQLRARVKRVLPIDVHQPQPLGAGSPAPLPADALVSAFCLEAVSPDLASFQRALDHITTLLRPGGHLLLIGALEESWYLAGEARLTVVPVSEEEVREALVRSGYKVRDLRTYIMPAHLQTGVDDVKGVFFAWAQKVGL
Ubiquitin carboxyl-terminal hydrolase 1 (Homo sapiens), sequence (O94782 whole entry, looked up): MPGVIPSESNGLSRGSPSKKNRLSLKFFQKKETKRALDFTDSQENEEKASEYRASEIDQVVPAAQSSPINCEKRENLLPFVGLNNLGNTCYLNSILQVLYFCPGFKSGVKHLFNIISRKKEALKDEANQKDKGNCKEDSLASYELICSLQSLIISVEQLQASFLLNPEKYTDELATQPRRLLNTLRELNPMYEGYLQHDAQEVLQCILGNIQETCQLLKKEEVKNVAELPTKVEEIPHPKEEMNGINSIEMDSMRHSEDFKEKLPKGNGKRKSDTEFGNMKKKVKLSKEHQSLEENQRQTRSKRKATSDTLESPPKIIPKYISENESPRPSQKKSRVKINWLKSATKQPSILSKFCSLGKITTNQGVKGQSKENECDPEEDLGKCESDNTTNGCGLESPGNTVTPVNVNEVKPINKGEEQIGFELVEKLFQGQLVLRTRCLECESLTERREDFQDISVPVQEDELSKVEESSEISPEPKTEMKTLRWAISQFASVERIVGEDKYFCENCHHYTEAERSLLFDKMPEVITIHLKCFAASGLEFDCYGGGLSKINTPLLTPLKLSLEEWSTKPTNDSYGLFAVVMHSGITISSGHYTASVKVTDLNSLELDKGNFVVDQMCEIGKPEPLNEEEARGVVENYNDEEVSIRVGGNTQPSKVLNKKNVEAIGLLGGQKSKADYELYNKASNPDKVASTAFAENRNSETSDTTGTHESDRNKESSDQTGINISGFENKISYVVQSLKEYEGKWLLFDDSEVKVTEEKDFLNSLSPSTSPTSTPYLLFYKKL

Structure (SMILES): CN(C)CC1CCn2cc(c3ccccc32)C2=C(C(=O)NC2=O)c2cn(c3ccccc23)CCO1 (stereo not drawn)
- Potency [1]: inactive
- Potency [2]: inactive
- Potency [3]: 13000 nM (active)
- Potency [4]: 16400 nM (active)

Structure (SMILES): CCOc1ccc(/C=C2\SC(=O)N(CCN)C2=O)cc1
- Potency [1]: inactive
- Potency [2]: inactive
- Potency [3]: inactive
- Potency [4]: inactive

Structure (SMILES): Cc1ccc(NS(=O)(=O)c2cc3c(cc2NCCO)NC(=O)CC3)cc1C
- Potency [1]: inactive
- Potency [2]: inactive
- outcome [5]: inactive
- Potency [3]: inactive
- Potency [6]: inactive

Structure (SMILES): COc1cc(OC)c2ccc(=O)oc2c1
- Potency [7]: 31600 nM (active)
- Potency [8]: inactive
- outcome [9]: inactive
- outcome [10]: inactive
- activity change, negative = inhibition ([11]; at 57.5 µM (top of the series)): 13.4% (inactive)
- max response ([11]; measured here: cell count channel max response): 9.58%
- max response ([11]; measured here: lipid channel max response): 25.2%
- Potency [12]: inactive
- Potency [1]: inactive
- Potency [2]: inactive
- Potency [3]: inactive
- Potency [4]: inactive
- Potency [6]: 25500 nM (active)

Structure (SMILES): OCCn1cc(-c2ccc3c(c2)CC/C3=N\O)c(-c2ccncc2)n1
- Potency [1]: inactive
- Potency [2]: inactive
- Potency [13]: inactive
- Potency [6]: inactive
- Potency [14]: inactive
- Z-AUC [15]: 2.52 (inactive)
- Z-AUC [15, 20]: 1.44
- Z-AUC ([15]; measured here: PEO4 Z-AUC): 1.33

Structure (SMILES): CN1CCCN(C(=O)c2cccc(-c3ccc(/C=C4\C(=O)Nc5ccc(Cl)cc54)o3)c2)CC1
- Potency [1]: 8200 nM (active)
- Potency [2]: 9200 nM (active)
- Potency [3]: 231 nM (active)

Structure (SMILES): O=S(=O)(/N=C/c1c(O)ccc2ccccc12)c1cccs1
- Potency [1]: inactive
- Potency [2]: inactive
- Potency [3]: inactive
- Potency [4]: inactive

Structure (SMILES): CN(C)CCNC(=O)c1cccn2c(=O)c3cc4ccccc4cc3nc12
- Potency [1]: 1190 nM (active)
- Potency [2]: 1190 nM (active)
- Potency [3]: 668 nM (active)
- Potency [4]: 668 nM (active)
- activity [16]: 3%
- activity change, negative = inhibition [17]: 0.968% [at 12.7 µM]
- activity [18]: 3.48%
- activity [19]: 3.82%
- activity, negative = inhibition [6]: 2.53% [at 9.52 µM] (inactive)

Structure (SMILES): CC(N)C1CCC(C(=O)Nc2ccncc2)CC1 (stereo not drawn)
- Potency [1]: inactive
- Potency [2]: inactive
- Potency [3]: inactive
- Potency [4]: inactive

Structure (SMILES): C#Cc1cccc(Nc2ncnc3cc4c(cc23)OCCOCCOCCO4)c1
- Potency [1]: inactive
- Potency [2]: inactive
- Potency [13]: inactive
- Potency [4]: inactive
- Potency [6]: inactive
- Potency [14]: inactive
- Z-AUC [15]: 0.644 (inactive)
- Z-AUC [15, 20]: 0.664
- Z-AUC ([15]; measured here: PEO4 Z-AUC): 0.297

Structure (SMILES): O=C1/C(=C/c2ccc(O)c(O)c2)Oc2ccccc21
- Potency [1]: inactive
- Potency [2]: inactive
- Potency [3]: 1840 nM (active)
- Potency [4]: 2060 nM (active)

Structure (SMILES): O=C1CCCC2=C1C1(CCCC1)N=C(Nc1nc3ccccc3o1)N2
- Potency [1]: inactive
- Potency [2]: inactive
- outcome [5]: inactive
- Potency [3]: inactive
- Potency [4]: inactive
- Potency [6]: inactive
